Among the data in the supplement of paper PMC4709259 are mean cell size values, retold here.

Where a name gives a salt, the structure may show the parent alone. ± gives the standard deviation.

For this assay, the system named is Jurkat. Put plainly: mean cell size (FSC-A) relative to DMSO control (fraction of control); higher = larger cells. As to conditions: 48 h. In outline: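 Jurkat cells seeded at 600 cells/µl were incubated 1 h, then exposed for 48h to the Enzo Screen-Well FDA Approved Drug Library v2.0 at 25µM in 0.9% (v/v) final DMSO. Drugs that cut counts below 20% of controls were diluted 10-fold and retested, down to 25nM. Cell count and mean cell size (forward scatter area) were read on an Accuri C6 flow cytometer, relative to solvent-only controls. Plates held 6-12 controls; values are means of 3 biological replicates.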
On to `C[N+](C)(C)C[C@H](O)CC(=O)[O-]` [Levocarnitine] (concentration: 25 µM), for which the mean cell size was 0.938 ± 0.013.
The value for `COc1cc(C(=O)NCc2ccc(OCCN(C)C)cc2)cc(OC)c1OC` [Trimethobenzamide·HCl] (concentration: 25 µM) was 0.9923 ± 0.0096; that for `COc1ccc(CC(C)NCC(O)c2ccc(O)c(NC=O)c2)cc1` (stereo not given) [Formoterol] (concentration: 25 µM) was 0.992 ± 0.033.
For the compound `CCCc1nc(C(C)(C)O)c(C(=O)O)n1Cc1ccc(-c2ccccc2-c2nnn[nH]2)cc1` [Olmesartan] (concentration: 25 µM), the mean cell size is 0.97 ± 0.034.
The value for `CC(=O)NC[C@H]1CN(c2ccc(N3CCOCC3)c(F)c2)C(=O)O1` [Linezolid] (concentration: 25 µM) was 0.942 ± 0.018; that for `Clc1cccc(Cl)c1NC1=NCCN1` [Clonidine·HCl] (concentration: 25 µM) was 0.931 ± 0.049; that for `CC1(C)S[C@@H]2[C@H](NC(=O)[C@H](N)c3ccccc3)C(=O)N2[C@H]1C(=O)O` [Ampicillin Trihydrate] (concentration: 25 µM) was 0.849 ± 0.05.
Compound `OCCOCCN1CCN(C(c2ccccc2)c2ccc(Cl)cc2)CC1` (stereo not given) [Hydroxyzine Dihydrochloride] (concentration: 25 µM) registered a mean cell size of 0.948 ± 0.021.
The value for `C[C@H](CS)C(=O)N1CCC[C@H]1C(=O)O` [Captopril] (concentration: 25 µM) was 0.951 ± 0.029; that for `CN(C)CCc1c[nH]c2ccc(C[C@H]3COC(=O)N3)cc12` [Zolmitriptan] (concentration: 25 µM) was 0.996 ± 0.017.
